# Assay results taken from the supplement of paper PMC10941209.
# Unmarked numbers belong to inactive results.
# System: Toxoplasma gondii RH 2F1 tachyzoites (intracellular in HFF)
# Assay: parasite survival relative to DMSO control; higher = less antiparasitic activity, active = 20 or less
# Details: 1 µM; 72 h
# How it was run: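 Survival is the β-galactosidase-derived signal from intracellular Toxoplasma gondii RH-2F1 tachyzoites, expressed as a percentage of infected wells treated with DMSO. HFF cells (5 × 10^3 cells/well, 96-well plates) were infected with 5 × 10^3 parasites in D2 medium for 3 h and then treated with compound at 1 μM for 72 h at 37°C in 5% CO2. After lysis, CPRG was added and absorbance at 570 nm was read at 30 min, with 2 or more biological replicates.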
row,SMILES,parasite survival
1,O=C(Nc1ncc(Cc2cccc3ccccc23)s1)C1CCCCC1,25.3%
2,O=[N+]([O-])c1cn2c(n1)OC[C@@H](OCc1ccc(OC(F)(F)F)cc1)C2,45.2%
3,NC1C2CC3CC(C2)CC1C3 (centres undefined),68.3%
4,NCC(=O)Nc1ccc(-n2nc(C(F)(F)F)cc2-c2ccc3c(ccc4ccccc43)c2)cc1,13.7% (active)
5,Clc1cc(Cl)c2c(c1)CCc1ccccc1C2n1ccnc1 (centres undefined),7.97% (active)
6,C=CCN(C(=O)OCc1ccc([N+](=O)[O-])cc1)C1CCN(CC[C@](C)(CN(C)S(=O)(=O)c2ccccc2)c2ccccc2)CC1,35.5%
7,NC(=O)c1c(N)sc2c1CCCCC2,48.8%
8,O=C(c1ccc(F)cc1)N1CCN2C(=O)c3ccccc3C12c1ccccc1 (centres undefined),64.9%
9,Clc1ccc(COC(Cn2ccnc2)c2ccc(Cl)cc2Cl)c(Cl)c1 (centres undefined),21.8%
10,CO/N=C(\C(=O)N[C@@H]1C(=O)N2C(C(=O)OCOC(=O)C(C)(C)C)=C(/C=C\c3scnc3C)CS[C@H]12)c1csc(N)n1,54.4%
11,O=c1cc(OCc2ccccc2)ccn1Cc1ccccc1,37%
12,O=C(Cn1cnc2ccccc2c1=O)Nc1ccccc1,57.7%
13,O=C(/C=C\n1cnc(-c2cc(C(F)(F)F)cc(C(F)(F)F)c2)n1)NNc1ccccn1,4.89% (active)
14,OB1OCc2cc(Cl)ccc21,57.2%
15,Cc1nc(N(C)C(=O)Cc2ccc(-c3ccccn3)cc2)sc1S(N)(=O)=O,72.8%
16,COC(=O)Nc1nc2cc(Sc3ccccc3)ccc2[nH]1,25.4%
17,CCC(C)(C)c1ccc(CC(C)CN2C[C@@H](C)O[C@@H](C)C2)cc1 (some centres undefined),35.1%
18,Nc1nnnn1CCOc1c2[nH]c3ccc(Cl)cc3c2cc2c1[nH]c1ccc(Cl)cc12,28.5%
19,Nc1nc(C(F)(F)F)cc2c1[nH]c(=O)n2Cc1ccccc1,49.1%
20,CC(C)Oc1ccc(-n2cnc3cc(/C=C\c4ccc(C(C)(C)O)cc4)ccc32)cc1,31.7%
21,O=C(CSc1nnc(Br)n1-c1ccc(C2CC2)c2ccccc12)Nc1ccc(C(=O)O)cc1Cl,61%
22,Oc1cccc(C(Nc2nccs2)c2ccc3cccnc3c2O)c1 (centres undefined),2.96% (active)
23,CCCCSc1nc(N)c2[nH]c(=O)c(=O)n(Cc3ccccc3)c2n1,26.1%
24,CC(C)/N=c1\cc2n(-c3ccc(Cl)cc3)c3ccccc3nc-2cc1Nc1ccc(Cl)cc1,4.63% (active)
